The values that follow come from ChEMBL document CHEMBL3988442, “University of Dundee, Small-Polar-MMV Screening Library” (2021).

What all share (set-up): scale not given: direction of the effect not stated beside the values
Experiment [1] addresses Protein translocase subunit SecA (Escherichia coli (strain K12)) (UniProt P10408). The experiment in a line: Assay to Identify E. coli SecA ATPase Inhibitors. Conditions: 30 µM. The class given is functional.
In experiment [2] the target is T1, Ubiquitin-activating enzyme e1, putative (Leishmania donovani (strain BPK282A1)) (UniProt E9BSI1).
T1 sequence (whole entry): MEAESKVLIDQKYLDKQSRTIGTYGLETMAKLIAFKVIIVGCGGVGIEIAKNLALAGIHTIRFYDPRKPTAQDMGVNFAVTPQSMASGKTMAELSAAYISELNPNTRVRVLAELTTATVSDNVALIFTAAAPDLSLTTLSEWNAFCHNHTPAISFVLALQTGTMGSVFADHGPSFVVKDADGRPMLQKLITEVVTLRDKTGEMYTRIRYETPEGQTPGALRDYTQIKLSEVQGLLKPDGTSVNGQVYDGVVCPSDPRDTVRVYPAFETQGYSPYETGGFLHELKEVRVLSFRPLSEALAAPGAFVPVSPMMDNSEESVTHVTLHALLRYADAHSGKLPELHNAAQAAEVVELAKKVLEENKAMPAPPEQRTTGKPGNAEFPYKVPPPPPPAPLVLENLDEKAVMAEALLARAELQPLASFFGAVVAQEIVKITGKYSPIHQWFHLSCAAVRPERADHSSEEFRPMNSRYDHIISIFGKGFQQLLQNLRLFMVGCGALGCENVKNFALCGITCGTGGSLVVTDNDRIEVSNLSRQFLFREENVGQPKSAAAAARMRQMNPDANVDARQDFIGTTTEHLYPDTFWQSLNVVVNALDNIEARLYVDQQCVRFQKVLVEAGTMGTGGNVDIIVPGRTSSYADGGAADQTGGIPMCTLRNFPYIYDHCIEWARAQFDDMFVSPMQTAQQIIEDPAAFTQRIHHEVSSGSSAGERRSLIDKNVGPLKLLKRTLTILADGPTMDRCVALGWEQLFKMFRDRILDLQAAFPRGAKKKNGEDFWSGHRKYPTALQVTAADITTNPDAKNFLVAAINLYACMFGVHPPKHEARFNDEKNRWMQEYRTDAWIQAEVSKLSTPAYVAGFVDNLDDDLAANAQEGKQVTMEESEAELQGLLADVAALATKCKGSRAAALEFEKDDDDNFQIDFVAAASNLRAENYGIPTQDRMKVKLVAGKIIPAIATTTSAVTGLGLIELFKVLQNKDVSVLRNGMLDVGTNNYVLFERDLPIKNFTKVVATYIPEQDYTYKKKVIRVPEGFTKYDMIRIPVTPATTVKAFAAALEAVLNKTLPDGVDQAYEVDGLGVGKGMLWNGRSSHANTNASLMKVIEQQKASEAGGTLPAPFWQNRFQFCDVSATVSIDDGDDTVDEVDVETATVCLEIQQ
As to the kind of experiment: Leishmania donovani Ubiquitin Activating Enzyme (LdE1). The class given is functional. The conditions noted are these: 30 µM.

In experiment [3] the target is AMP-activated protein kinase, AMPK (Homo sapiens) (UniProt P54646+O43741+P54619+Q9UGJ0+Q9Y478+Q13131+Q9UGI9). The experiment in a line: AMP-dependent Kinase enzyme assay. An in vitro enzyme assay that detects ADP turnover that is directly proportional to AMPK activity. This uses naive AMPK that is activated during the assay with MK-8722. The conditions noted are these: 30 µM. The class given is functional.

Experiment [4] addresses Sialic acid-binding Ig-like lectin 9 (Homo sapiens) (UniProt Q9Y336). The experiment in a line: Hs-Siglec9 ALPHAscreen SOP 20170721. The conditions noted are these: 10 µM.
The test system of the next experiment is Trypanosoma cruzi. The experiment in a line: Trypanosoma cruzi phosphomannomutase and mannose-1-phosphate guanylyltransferase assay. The conditions noted are these: 10 µM. It is filed as functional.
Experiment [5] deals with T2, Arginase-2, mitochondrial (Homo sapiens) (UniProt P78540).
T2 sequence (whole entry): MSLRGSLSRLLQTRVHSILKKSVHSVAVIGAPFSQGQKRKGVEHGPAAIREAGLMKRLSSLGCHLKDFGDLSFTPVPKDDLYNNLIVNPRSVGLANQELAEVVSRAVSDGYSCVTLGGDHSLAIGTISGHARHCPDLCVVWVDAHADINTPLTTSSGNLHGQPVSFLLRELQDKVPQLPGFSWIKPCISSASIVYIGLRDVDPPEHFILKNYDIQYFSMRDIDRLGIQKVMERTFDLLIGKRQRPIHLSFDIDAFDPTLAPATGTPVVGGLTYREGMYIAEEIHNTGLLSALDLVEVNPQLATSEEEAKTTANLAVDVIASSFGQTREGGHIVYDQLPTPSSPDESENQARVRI
As to the kind of experiment: in vitro enzyme assay to detect the production of urea directly proportional to the activity of Arginase II. Also: in the data most compounds retested in dose-response had high values. The class given is functional. Conditions: 33.3 µM.

Experiment [6] addresses T3, Proteasome subunit beta (Trypanosoma cruzi) (UniProt O96673).
T3 sequence (whole entry): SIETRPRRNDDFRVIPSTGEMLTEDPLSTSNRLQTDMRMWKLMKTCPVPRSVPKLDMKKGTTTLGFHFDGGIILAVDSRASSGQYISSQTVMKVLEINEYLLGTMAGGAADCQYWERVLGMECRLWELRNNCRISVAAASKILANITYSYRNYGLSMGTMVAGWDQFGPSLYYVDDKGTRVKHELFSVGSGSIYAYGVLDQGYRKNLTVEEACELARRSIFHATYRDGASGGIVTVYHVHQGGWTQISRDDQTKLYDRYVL
The experiment in a line: Trypanosoma cruzi proteasome chymotrypsin-like activity (TcProtChymo) assay. Also: in the data most compounds retested in dose-response had high values. The class given is functional. The conditions noted are these: 9.37 µM.

For another experiment, the species on record is Homo sapiens. As to the kind of experiment: To identify inhibition of the IFN signalling (Jak-Stat) pathway via expression of an eGFP reporter gene under the control of an IFN-stimulated response element (ISRE) containing MxA promoter. It is filed as functional. Conditions: 30 µM. On the technique in general: Reporter assays use an easily measured gene product as a stand-in for the process of interest.

Experiment [7] concerns the target T4, Tyrosyl-tRNA synthetase, putative (Trypanosoma cruzi (strain CL Brener)) (UniProt Q4DSP6).
T4 sequence (whole entry): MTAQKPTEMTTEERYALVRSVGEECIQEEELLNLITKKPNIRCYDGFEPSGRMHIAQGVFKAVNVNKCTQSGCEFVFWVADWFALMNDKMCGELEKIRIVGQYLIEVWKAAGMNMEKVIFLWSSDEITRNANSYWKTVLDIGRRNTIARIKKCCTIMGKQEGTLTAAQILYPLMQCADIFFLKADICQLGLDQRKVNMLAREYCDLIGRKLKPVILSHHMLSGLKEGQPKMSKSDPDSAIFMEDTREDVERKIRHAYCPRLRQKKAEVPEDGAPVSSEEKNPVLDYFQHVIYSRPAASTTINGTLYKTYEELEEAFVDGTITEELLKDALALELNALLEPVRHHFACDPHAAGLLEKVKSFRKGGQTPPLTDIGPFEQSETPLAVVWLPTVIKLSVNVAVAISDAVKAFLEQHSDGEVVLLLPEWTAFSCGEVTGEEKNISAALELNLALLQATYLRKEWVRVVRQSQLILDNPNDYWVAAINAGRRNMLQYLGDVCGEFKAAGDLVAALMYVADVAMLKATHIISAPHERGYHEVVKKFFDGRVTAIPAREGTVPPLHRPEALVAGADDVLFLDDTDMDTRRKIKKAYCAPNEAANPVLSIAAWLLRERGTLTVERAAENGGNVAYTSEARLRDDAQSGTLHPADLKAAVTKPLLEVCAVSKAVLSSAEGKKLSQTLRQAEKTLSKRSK
As to the kind of experiment: Trypanosoma cruzi tyrosyl tRNA synthetase (TcYRS) _High Tyrosine SOP. Also: in the data most compounds retested in dose-response had high values. The class given is functional. The conditions noted are these: 30 µM.

Experiment [8] concerns the target T4, Tyrosyl-tRNA synthetase, putative (Trypanosoma cruzi (strain CL Brener)). The experiment in a line: Trypanosoma cruzi tyrosyl tRNA synthetase (TcYRS) SOP. The class given is functional. The conditions noted are these: 30 µM.
Experiment [9] deals with Chromo domain-containing protein 1 (Saccharomyces cerevisiae (strain ATCC 204508 / S288c) (Baker's yeast)) (UniProt P32657). The experiment in a line: ScCHD-1 Enzyme Inhibition Assay. Also: in the data most compounds retested in dose-response had high values. The conditions noted are these: 30 µM. It is filed as functional.
Sequence of Chromo domain-containing protein 1 (Saccharomyces cerevisiae (strain ATCC 204508 / S288c) (Baker's yeast)) (P32657 whole entry, the tested form may be a part): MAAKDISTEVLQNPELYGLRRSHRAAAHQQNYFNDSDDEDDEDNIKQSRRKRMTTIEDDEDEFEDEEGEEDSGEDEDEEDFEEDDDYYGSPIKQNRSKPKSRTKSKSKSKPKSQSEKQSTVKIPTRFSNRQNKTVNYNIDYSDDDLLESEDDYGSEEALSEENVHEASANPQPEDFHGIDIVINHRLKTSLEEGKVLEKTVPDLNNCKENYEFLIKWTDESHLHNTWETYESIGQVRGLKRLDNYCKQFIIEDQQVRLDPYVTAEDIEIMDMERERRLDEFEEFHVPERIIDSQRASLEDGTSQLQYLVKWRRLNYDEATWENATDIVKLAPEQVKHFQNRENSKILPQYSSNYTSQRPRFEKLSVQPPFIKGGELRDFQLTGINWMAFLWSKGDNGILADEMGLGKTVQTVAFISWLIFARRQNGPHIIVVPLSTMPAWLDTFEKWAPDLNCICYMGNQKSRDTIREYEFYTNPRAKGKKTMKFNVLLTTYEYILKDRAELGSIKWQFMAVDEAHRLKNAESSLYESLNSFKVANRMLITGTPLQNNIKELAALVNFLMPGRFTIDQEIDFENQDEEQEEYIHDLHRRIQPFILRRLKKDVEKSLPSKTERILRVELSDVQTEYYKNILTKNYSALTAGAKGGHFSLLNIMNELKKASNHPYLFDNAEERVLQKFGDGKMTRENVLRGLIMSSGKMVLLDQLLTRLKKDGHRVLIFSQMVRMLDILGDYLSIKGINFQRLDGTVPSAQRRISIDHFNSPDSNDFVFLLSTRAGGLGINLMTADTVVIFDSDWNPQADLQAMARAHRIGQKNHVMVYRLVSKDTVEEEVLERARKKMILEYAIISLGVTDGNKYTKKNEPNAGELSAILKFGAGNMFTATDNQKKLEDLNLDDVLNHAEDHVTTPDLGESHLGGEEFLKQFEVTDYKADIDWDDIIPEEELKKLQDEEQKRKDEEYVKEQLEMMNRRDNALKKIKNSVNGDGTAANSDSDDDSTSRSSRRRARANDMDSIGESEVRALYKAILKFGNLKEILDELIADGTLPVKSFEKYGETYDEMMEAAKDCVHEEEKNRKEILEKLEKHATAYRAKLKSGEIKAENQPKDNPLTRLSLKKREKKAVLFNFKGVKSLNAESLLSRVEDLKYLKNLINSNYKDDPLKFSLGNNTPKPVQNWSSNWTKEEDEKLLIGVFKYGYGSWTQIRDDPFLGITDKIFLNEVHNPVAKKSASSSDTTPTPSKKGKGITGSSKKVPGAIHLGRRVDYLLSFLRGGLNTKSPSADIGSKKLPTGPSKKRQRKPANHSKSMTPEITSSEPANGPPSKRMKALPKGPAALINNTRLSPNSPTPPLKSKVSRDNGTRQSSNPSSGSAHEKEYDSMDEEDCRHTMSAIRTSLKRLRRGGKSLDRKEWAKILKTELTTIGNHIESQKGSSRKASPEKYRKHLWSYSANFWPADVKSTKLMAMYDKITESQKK

For some of these results: Results with a measured potency or affinity are listed apart.

Sequence of Protein translocase subunit SecA (Escherichia coli (strain K12)) (P10408 whole entry): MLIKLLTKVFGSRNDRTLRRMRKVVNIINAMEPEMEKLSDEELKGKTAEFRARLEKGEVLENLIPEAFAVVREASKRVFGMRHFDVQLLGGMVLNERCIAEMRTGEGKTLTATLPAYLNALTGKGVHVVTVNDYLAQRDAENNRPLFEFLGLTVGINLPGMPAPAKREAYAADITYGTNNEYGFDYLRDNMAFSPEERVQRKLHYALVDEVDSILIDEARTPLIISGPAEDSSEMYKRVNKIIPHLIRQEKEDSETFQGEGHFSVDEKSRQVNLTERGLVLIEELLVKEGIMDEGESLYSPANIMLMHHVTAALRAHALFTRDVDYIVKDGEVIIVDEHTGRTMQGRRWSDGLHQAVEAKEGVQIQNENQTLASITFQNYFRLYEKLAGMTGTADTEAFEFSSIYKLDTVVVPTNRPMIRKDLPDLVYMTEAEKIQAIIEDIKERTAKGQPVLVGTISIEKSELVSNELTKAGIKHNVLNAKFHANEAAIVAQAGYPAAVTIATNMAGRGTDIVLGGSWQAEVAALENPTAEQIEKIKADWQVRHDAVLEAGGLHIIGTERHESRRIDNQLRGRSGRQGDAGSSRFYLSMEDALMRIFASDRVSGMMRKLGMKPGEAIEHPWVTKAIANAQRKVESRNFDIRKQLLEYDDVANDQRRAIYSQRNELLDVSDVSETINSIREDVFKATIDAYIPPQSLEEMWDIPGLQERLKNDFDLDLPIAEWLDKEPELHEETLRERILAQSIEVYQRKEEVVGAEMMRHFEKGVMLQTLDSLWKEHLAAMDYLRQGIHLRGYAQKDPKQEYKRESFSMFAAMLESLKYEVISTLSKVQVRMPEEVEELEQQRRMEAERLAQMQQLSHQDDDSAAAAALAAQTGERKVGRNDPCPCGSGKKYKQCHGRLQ
Sequence of Sialic acid-binding Ig-like lectin 9 (Homo sapiens) (Q9Y336 whole entry): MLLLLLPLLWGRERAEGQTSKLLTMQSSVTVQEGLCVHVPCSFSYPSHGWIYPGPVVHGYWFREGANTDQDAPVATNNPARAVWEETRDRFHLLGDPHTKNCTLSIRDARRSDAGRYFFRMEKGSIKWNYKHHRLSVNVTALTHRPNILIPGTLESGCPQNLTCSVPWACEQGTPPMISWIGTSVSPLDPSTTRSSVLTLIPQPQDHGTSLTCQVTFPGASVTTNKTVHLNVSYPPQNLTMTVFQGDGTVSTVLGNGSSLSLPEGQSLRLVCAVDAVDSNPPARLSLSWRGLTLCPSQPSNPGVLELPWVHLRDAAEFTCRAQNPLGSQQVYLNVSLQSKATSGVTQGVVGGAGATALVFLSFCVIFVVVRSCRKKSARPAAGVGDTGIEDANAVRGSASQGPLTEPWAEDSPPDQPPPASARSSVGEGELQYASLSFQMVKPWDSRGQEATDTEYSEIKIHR

`Cc1cccc(-n2cc(C(=O)N3CCCC(n4ccnc4)C3)nn2)c1` (stereo unspecified): the Percent Effect in experiment [1] was -3.01%; in experiment [2], 15.6%; in experiment [3], 7.1%; in experiment [4], -13.5%; with Trypanosoma cruzi it was -5.58%; in [5], -3.16%. For the same compound, the Percent Effect in experiment [6] is 14.6%; in the experiment filed under Homo sapiens, 21.7%; in [7] it was 1.91%; in experiment [8], 11.8%; in experiment [9] it was -17.4%.

For `O=c1cc(CN2CCCC(CCc3c(F)cccc3F)C2)[nH]c(=O)[nH]1` (stereo unspecified), the Percent Effect in experiment [1] was 1.76%; in experiment [2] it was 10.8%; in experiment [3] it was -7.22%; in [4], 1.61%; with Trypanosoma cruzi it was 4.25%; in [5] it was 14.3%. For the same compound, the Percent Effect in experiment [6] is 16.7%; in the experiment filed under Homo sapiens, 25%; in experiment [7] it was 10.1%; in experiment [8], 19.5%; in experiment [9] it was -4.32%.

For `Cc1ccsc1CN(CCN(C)C)Cc1ccccn1`, the Percent Effect is -5.5% in experiment [1]; 4.17% in experiment [2]; -16.2% in experiment [3]; 21.2% in experiment [4]; 5.15% with Trypanosoma cruzi; 18.5% in experiment [5]. Moreover, the Percent Effect in experiment [6] is 11.1%; in the experiment listed under Homo sapiens, -4.45%; in experiment [7], 7.37%; in experiment [8], 15.4%; in experiment [9], -9.23%.

Turning to `COCc1ccccc1NC(=O)[C@@H]1CCCN1C(=O)c1ccco1`, the Percent Effect in experiment [1] is -0.218%; in experiment [2], 9.72%; in experiment [3], -5.33%; in [4] it was 20.1%; with Trypanosoma cruzi it was 2.82%; in [5], 6.62%. In addition, the Percent Effect in [6] is 12.8%; in the experiment listed under Homo sapiens, 8.02%; in experiment [7] it was 1.05%; in experiment [8], 5.13%; in experiment [9], -1.82%.

For `CN(C)C(=O)C1CN(Cc2cscn2)CCN(S(C)(=O)=O)C1` (stereo unspecified), the Percent Effect in experiment [1] is -11.5%; in experiment [2], 17.6%; in experiment [3] it was -0.331%; in experiment [4] it was 3.06%; in the experiment on Trypanosoma cruzi, 1.98%; in [5], -1.16%. The Percent Effect in [6] was 6.55%; in the experiment listed under Homo sapiens, 2.48%; in [7] it was 7.53%; in [8], 19.5%; in [9] it was -22.4%.

In the case of `Cc1cc(-c2cnc(N3CCNC(=O)C3)nc2-c2ccc(C)o2)on1`, the Percent Effect was -8.2% in [1]; 21.3% in experiment [2]; 3.79% in experiment [3]; 11.1% in experiment [4]; 1.38% with Trypanosoma cruzi; -6.76% in experiment [5]. The Percent Effect in experiment [6] is 11.4%; in the experiment listed under Homo sapiens it was 29.2%; in experiment [7], 5.32%; in experiment [8], 11.5%; in experiment [9], -16.5%.

Regarding `Cc1cc(C(=O)N2C[C@@H]3[C@@H](C2)OCC(=O)N3CC2CC2)no1`, the Percent Effect in experiment [1] is -1.71%; in [2], -31.2%; in experiment [3], 5.62%; in experiment [4] it was 6.36%; with Trypanosoma cruzi it was -6.98%; in [5] it was -16.6%. Besides, the Percent Effect was 4.49% in [6]; 6.95% in the experiment filed under Homo sapiens; -54.8% in experiment [7]; -90.1% in experiment [8]; 0.00283% in [9].

Regarding `O=C(c1cnccn1)N1C[C@@H]2CC[C@H](C1)N(C(=O)Cc1ccsc1)C2`, the Percent Effect in experiment [1] is -5.86%; in [2], 2.6%; in [3], 5.34%; in experiment [4] it was 4.9%; in the experiment on Trypanosoma cruzi, -4.82%; in [5], -16.6%. Also, the Percent Effect in [6] was 9.32%; in the experiment listed under Homo sapiens, 8.73%; in experiment [7] it was 5.38%; in [8], 3.7%; in experiment [9], -0.624%.

As to `Cc1nn(C)c(Cl)c1C1CCCN1C(=O)c1cc(Cl)c[nH]1` (stereo unspecified), the Percent Effect in experiment [1] is -2.13%; in [2], 2.7%; in experiment [3], 0.443%; in experiment [4], 9.97%; with Trypanosoma cruzi, -1.79%; in experiment [5], 2%. Besides, the Percent Effect in [6] was -1.62%; in the experiment listed under Homo sapiens, 2.15%; in experiment [7] it was 7.39%; in [8], 3.7%; in experiment [9] it was 2.56%.

For the compound `CCn1cc2c(n1)CN(Cc1nccs1)CC2COCC1CC1` (stereo unspecified), the Percent Effect in experiment [1] was -2.47%; in experiment [2] it was 13.3%; in experiment [3], 8.82%; in experiment [4] it was 0.752%; with Trypanosoma cruzi, -0.197%; in experiment [5], 3.03%. Besides, the Percent Effect was 6.61% in experiment [6]; 0.895% in the experiment listed under Homo sapiens; 6.38% in [7]; 11.5% in experiment [8]; -4.67% in experiment [9].

As for `CC(C)C1CN(c2ncc(F)cn2)CCC(=O)N1Cc1ccc(F)cc1` (stereo unspecified), the Percent Effect in experiment [1] was -2.05%; in experiment [2] it was 12.5%; in experiment [3] it was -4.48%; in experiment [4] it was 14.3%; in the experiment with Trypanosoma cruzi, 6.51%; in experiment [5] it was 8.83%. The Percent Effect in [6] is 13.3%; in the experiment filed under Homo sapiens, -7.42%; in experiment [7], 9.47%; in experiment [8], 15.4%; in experiment [9], -4.54%.
